# SW480 rereplic: inducers of DNA re-replication in SW480 colon cancer cells; hit rate 1.8% among 340,000; SW480 DNA re-replication, Hoechst DNA content imaging, 48 h; Potency, µM (top dose mostly 46.1 µM), without a hit: top-dose re-replication activation, usual class: activators; also: % of control where 0% means no effect; nearly all actives have a fitted effect of over 55% in size
#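 DNA re-replication was detected as more nuclei of elevated Hoechst intensity after 48 hr exposure to compound (23 nL pinned per well of 250 cells).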
# KB-3-1 cytotox: kills parental KB-3-1 adenocarcinoma cells; AID 1347075; hit rate 1.4% among 400,000; Potency, µM (doses to about 46.1 µM), most hits filed as cytotoxic; KB-3-1 viability, CellTiter-Glo ATP luminescence, 72 h; also: % is scaled to controls: 0 for no effect and ±100 for the full control effect; nearly all actives have a fitted effect of over 60% in size
#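 Cells are dispensed, compounds pinned in, plates held at 37 °C for 72 h, then CellTiter-Glo is added and luminescence read after 10 minutes. Cell line: parental KB-3-1 in phenol-red-free DMEM, 10% FBS.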
# Gal4-VP16 FLuc: Gal4-VP16 reporter inhibition counter-screen; Potency, µM (doses to about 53.6 µM), for inactives: at the highest dose activity, negative = inhibition, most hits filed as inhibitors; Drosophila S2 Gal4-VP16 UAS-luciferase, luminescence, 20 h; hit rate 3.5% among 310,000;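 also: Gal4-VP16 expression switched on by copper sulfate through the metallothionein promoter; % is scaled to controls: 0 for no effect and ±100 for the full control effect; nearly all actives have a fitted effect of over 50% in size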
# MCF10A rerep: DNA re-replication induction in MCF 10a cells. Potency, µM (top dose mostly 46.1 µM), inactives show top-dose activity, positive = re-replication, usual class: activators. hit rate 2.9% among 350,000. MCF 10A DNA re-replication, Hoechst nuclear intensity, 48 h. AID 624296; also: % of control where 0% means no effect; nearly all actives have a fitted effect of over 50% in size
# RORg inh: blocks mouse ROR gamma transcriptional activity; P51450; Drosophila S2 Gal4-RORgamma UAS-luciferase reporter, 20 h; Potency, µM (titrated, usually from 53.6 µM), inactives show top-dose activity change, negative = inhibition, usual class: inhibitors; hit rate 5.4% among 310,000; also: % is scaled to controls: 0 for no effect and ±100 for the full control effect; nearly all actives have a fitted effect of over 60% in size
# Target sequence (P51450 whole entry, looked up, the tested form may be a part): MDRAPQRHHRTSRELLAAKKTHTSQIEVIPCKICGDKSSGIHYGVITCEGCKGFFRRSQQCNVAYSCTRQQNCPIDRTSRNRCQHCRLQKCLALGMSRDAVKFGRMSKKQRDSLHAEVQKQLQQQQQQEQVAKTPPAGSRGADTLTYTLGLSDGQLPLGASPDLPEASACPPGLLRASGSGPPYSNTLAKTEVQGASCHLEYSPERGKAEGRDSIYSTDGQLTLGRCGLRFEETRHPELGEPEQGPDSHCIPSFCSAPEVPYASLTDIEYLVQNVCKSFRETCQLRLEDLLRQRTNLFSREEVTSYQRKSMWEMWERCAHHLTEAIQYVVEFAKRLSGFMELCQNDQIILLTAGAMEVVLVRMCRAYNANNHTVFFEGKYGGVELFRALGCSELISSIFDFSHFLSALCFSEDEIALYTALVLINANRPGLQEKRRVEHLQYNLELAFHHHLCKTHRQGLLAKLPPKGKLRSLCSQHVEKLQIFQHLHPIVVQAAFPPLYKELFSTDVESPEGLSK
#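 Read-out: Photinus luciferase luminescence; inhibitors lower reporter signal. Insect Schneider cells with Gal4-ROR gamma fusion under metallothionein promoter, UAS reporter; 700 uM final copper sulfate induction, 20 hr, ambient temperature.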
# KB-V1 cytotox: KB-V1 MDR subline cytotoxicity | KB-V1 MDR cells viability, CellTiter-Glo, 72 h | AID 1347076 | Potency, µM (top dose mostly 46.1 µM), actives largely listed as cytotoxic | hit rate 3.4% among 400,000; also: % is scaled to controls: 0 for no effect and ±100 for the full control effect; nearly all actives have a fitted effect of over 60% in size
#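 Compound-treated KB-V1 multidrug-resistant cells, 72 h, 37 degrees C; viability by CellTiter-Glo. Fitted qHTS curves give the values.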
# * marks the source's active call; other numbers are inactive results; i = inactive; ? = inconclusive; / = no result given; [ ] = dose if it differs, or a comment. Shown are actives, neighbours in structure and some others; about 10% of the full set was active somewhere. Calls follow the shape of the dose curve; as a rule, active = well fitted curve in the direction sought with a large enough effect; inconclusive = small, poorly fitted or top-dose-only effect, or another doubt; inactive = no such curve, though single readings can be large; an effect the other way counts as inactive or inconclusive. Potency is read from the fitted curve at half-maximal effect.
SMILES,SW480 rereplic,KB-3-1 cytotox,Gal4-VP16 FLuc,MCF10A rerep,RORg inh,KB-V1 cytotox
CCC1(CC)Cc2ccccc2-c2nc(NN)[nH]c(=O)c21,-2.1%,i,15.8µM*,7.3%,10µM*,i
COc1cccc(-c2ccnc3c(-c4ccc(F)cc4)c(C)nn23)c1,/,i,/,/,/,i
CC(C)NC(=O)C1(C)CN(S(C)(=O)=O)CC(=O)N1CCc1ccc(O)cc1 (stereo not given),/,i,/,/,/,i
COc1ccc(N2CCN(C(=O)CN(CCc3ccccc3)S(C)(=O)=O)CC2)cc1,10.5%,i,-18.1%,13.5%,39.8%,?
CC(C)(C)c1nnc(NC(=O)c2ccc3c(c2)OCO3)s1,-7.2%,i,?,0.2%,-67.0%,i
CC(C)(C)c1ccc(-c2noc(CCC(=O)Nc3cccc(Cl)c3)n2)cc1,/,i,/,/,/,i
Cc1ccc(C)c(OCCC(=O)OCc2csc(CC(=O)Nc3ccccc3C)n2)c1,-4.5%,i,/,6.0%,/,i
OCCN=C1CCCc2c1[nH]c1ccc(Cl)cc21,-7.8%,2.06µM*,-4.1%,12.9%,10.7%,0.731µM*
COc1cc(CNCc2c(C(=O)O)c(C)n(Cc3cccc(Cl)c3)c2C)cc(OC)c1OC,/,?,/,/,/,i
COc1cc(OC)cc(C(=O)Oc2ccc(/C=N/Nc3nc4ccccc4s3)cc2OC)c1,19.3%,i,-22.6%,?,10µM*,?
Cc1ccc(-n2c(C)cc(/C=N/NC(=O)Cn3c4ccccc4c(=O)c4ccccc43)c2C)cc1,11.6µM*,i,2.4%,14.6µM*,-33.2%,i
Cc1cc(=O)oc2cc(OCC(=O)c3ccccc3)ccc12,1.4%,i,-16.2%,?,2.3%,i
N#Cc1ccc(CS(=O)(=O)c2nnnn2C2CCCCC2)cc1,/,/,1.5%,/,-9.6%,/
CCOc1ccc(C(F)(F)F)cc1NC(=O)COc1ccc(C(F)(F)F)cc1[N+](=O)[O-],-0.9%,i,21.8%,5.2%,22.7%,i
S=c1[nH]nc(C2CCCCC2)n1/N=C/c1ccc(Cl)cc1,?,i,7.94µM*,?,0.355µM*,i
CC(C)(C)c1ccc(NC(=O)N2CCCN(c3ccc([N+](=O)[O-])cn3)CC2)cc1,2.2%,?,-15.6%,-12.6%,11.1%,10.3µM*
c1nc(NCCCN2CCOCC2)c2cc(-c3ccc4c(c3)OCO4)ccc2n1,/,i,/,/,/,i
Cc1ccc2nc(-c3cccc(NC(=O)c4cccc5c(Cl)cccc45)c3)oc2c1,/,i,/,/,/,i
CCOc1ccc(-c2cc(CCCC(=O)Nc3cc(OC)ccc3OC)no2)cc1,-1.5%,i,?,5.9%,?,?
COc1ccc(NC(=O)CN(c2ccc(C)cc2)S(=O)(=O)c2c(C)nn(C)c2C)cc1,13.0%,i,-5.1%,-0.8%,14.1%,i
COc1ccc(CCNC(=O)c2ccc(Cn3c(=O)c4ccccc4n(Cc4cccc(F)c4)c3=O)cc2)cc1OC,/,i,/,/,/,i
Oc1ccccc1CN(Cc1ccco1)CC(O)COCc1ccc(Cl)cc1 (stereo not given),17.5%,i,-16.8%,?,-32.3%,?
Cc1cc(C(=O)CN2C(=O)C(=O)N(Cc3ccccc3)C2=O)c(C)n1Cc1ccccc1,-2.6%,i,/,14.1%,/,20.6µM*
CCNC(=S)NNC(=O)c1cc(-c2ccccc2C)nc2ccccc12,-3.5%,i,-24.8%,18.8%,0.562µM*,16.4µM*
COc1ccc2nc(C)cc(N3CCN(c4ccccc4)CC3)c2c1,6.2%,i,-14.0%,-9.2%,14.1µM*,?
SMILES,SW480 rereplic,KB-3-1 cytotox,Gal4-VP16 FLuc,MCF10A rerep,RORg inh,KB-V1 cytotox
CC(C)(C)c1ccc(-n2ncc3c2CCCC3NC(=O)c2ccncc2)cc1 (stereo not given),2.0%,?,/,17.0%,/,?
CC(=O)N1CCC[C@@]2(CCN(C(c3ccccc3)c3ccccc3)C2)C1,/,/,-0.7%,/,-26.2%,/
CCn1nc(NC(=O)C2CCCO2)c2cc3cc(C)ccc3nc21 (stereo not given),11.8%,i,27.7%,-4.7%,-0.4%,i
COc1ccc(CNC(=S)N2CCN(Cc3ccccc3)CC2)cc1,?,i,2.8%,25.4%,-13.1%,16.4µM*
Cc1nc(SCC(=O)NC2CCCC2)c2c(C)c(C)sc2n1,-0.1%,i,22.0%,?,1.4%,i
CCC(=O)N/N=C/c1ccc(OS(=O)(=O)c2ccccc2)cc1,-38.6%,i,-2.4%,-4.2%,25.7%,i
CCCCCCSc1cc(-c2nc3ccc(C)cn3c2NCCCC)ccc1OC,?,i,/,?,/,?
CN(C)c1oc(/C=C/c2cccs2)nc1S(=O)(=O)c1ccccc1,23.1µM*,i,7.8%,18.4µM*,?,i
COc1ccc(CN(C(=S)Nc2ccccc2)C2CC(=O)N(c3ccccc3)C2=O)cc1 (stereo not given),-1.3%,i,-6.0%,?,?,4.61µM*
CN(C)C(=O)COc1ccc(C(=O)/C=C/c2cccnc2)cc1,?,?,?,?,17.8µM*,i
C=CC[C@](C)(Nc1ccc(OC)cc1)C(=O)OCC,/,/,-6.8%,/,?,/
O=C(Nc1nnc(-c2ccccc2)o1)c1ccc(Cl)cc1,22.3%,?,1.41µM*,?,0.708µM*,?
COc1ccc(NC(=O)CC(=O)Nc2ccc(OC)cc2OC)c(OC)c1,-9.9%,i,2.5%,12.0%,-11.5%,20.6µM*
Cc1ccc(NC(=S)c2ccc(N(C)C)cc2)cc1,?,i,?,?,10µM*,i
CCOC(=O)C1CCCN(Cc2nc(N)nc(Nc3ccc(OC)cc3)n2)C1 (stereo not given),-4.2%,i,-4.3%,-0.4%,-27.0%,i
O=C(CCCc1nc(-c2ccccc2)no1)NCc1cccnc1,-4.9%,i,5.62µM*,5.2%,?,?
O=C(O)CCC(=O)c1ccc2ccc3cccc4ccc1c2c34,/,/,10µM*,/,11.2µM*,/
CC(=O)c1cccc(Nc2cc(C)nc3nc(-c4ccccc4C)nn23)c1,/,i,/,/,/,i
Cc1cccc(Nc2ccccc2C(=O)OCC(=O)NCc2ccco2)c1C,?,?,-7.0%,?,23.4%,13µM*
CCC(C)Sc1nc2c(c(=O)[nH]c(=O)n2C)n1Cc1ccc(Cl)cc1 (stereo not given),12.5%,?,-7.2%,?,-1.1%[10 µM],9.2µM*
COc1ccccc1/C=C/C(=O)Nc1ccc2c(c1)CCC2,-6.5%,i,-1.8%,12.0%,-0.7%,i
Cc1ccc(S(=O)(=O)N(CCCO)CC(O)CON=C2c3ccccc3-c3ccccc32)cc1 (stereo not given),?,?,?,18.4µM*,?,?

# Assay outcomes: PubChem BioAssay, National Center for Advancing Translational Sciences (NCATS)
